According to PubChem BioAssay (Tox21):
Records with an inconclusive call do not appear. The source made the active and inactive calls. The call rests on the fitted dose curve; in most records, active means well fitted curve in the direction sought with a large enough effect in the repeat runs; inconclusive means weak or mixed curves; inactive means no such curve, though single readings can be large; an effect the other way counts as inactive or inconclusive.

How the values were obtained:
[1] = qHTS RealTime-Glo MT Cell Viability Assay in HepG2 cells - 40 hour (AID 1224870); details: RealTime-Glo luminescence; series mostly up to 76.8 µM; further: nearly all actives have a fitted effect of over 50% in size
In short: (§1)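 Real-time viability: cells seeded at 600 per well together with NanoLuc and cell-permeant prosubstrate, compounds added after 5 h incubation. Luminescence tracked at 0, 8, 16, 24, 32 and 40 h of exposure.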

[2] = A CellTox Green Cytotoxicity Assay to monitor cytotoxicity in HEK293 cells - 40 hour (AID 1224871); details: CellTox Green fluorescence; series mostly up to 76.8 µM; further: nearly all actives have a fitted effect of over 45% in size; further: potency means the concentration at half of the fitted maximal effect
In short: (§2)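 HEK293 cells premixed with CellTox Green dye were seeded at 600 cells/well and left 5 h at 37 C/5% CO2 before pin transfer of 23 nL compound in DMSO. Fluorescence from dye bound to dead-cell DNA was read during 40 h treatment.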

[3] = qHTS RealTime-Glo MT Cell Viability Assay in HEK293 cells - 16 hour (AID 1224872); details: RealTime-Glo luminescence; series mostly up to 76.8 µM; further: top concentration of the series differs between compounds; nearly all actives have a fitted effect of over 50% in size
In short: (§3)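 Assay medium contained NanoLuc luciferase plus cell-permeant prosubstrate, added with HEK293 cells at 600 cells/well. After 5 h at 37 C/5% CO2 compounds were added; plates stayed at 37 C for 40 h with serial luminescence reads.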

[4] = qHTS RealTime-Glo MT Cell Viability Assay in HepG2 cells - 8 hour (AID 1224873); details: RealTime-Glo luminescence; series mostly up to 76.8 µM; further: nearly all actives have a fitted effect of over 55% in size
In short: as §1

[5] = qHTS RealTime-Glo MT Cell Viability Assay in HEK293 cells - 40 hour (AID 1224874); details: RealTime-Glo luminescence; max response: hits give low values; further: nearly all actives have a fitted effect of over 50% in size
In short: (§4)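 HEK293 cells mixed with RealTime-Glo reagents (NanoLuc plus cell-permeant prosubstrate) at 600 cells/well, preincubated 5 h at 37 C/5% CO2, then given 23 nL compound in DMSO. Nonlytic luminescence from viable cells was read at 0, 8, 16, 24, 32 and 40 h.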

[6] = A CellTox Green Cytotoxicity Assay to monitor cytotoxicity in HEK293 cells - 24 hour (AID 1224875); details: CellTox Green fluorescence; series mostly up to 76.8 µM; further: nearly all actives have a fitted effect of over 45% in size; further: potency means the concentration at half of the fitted maximal effect
In short: as §2

[7] = A CellTox Green Cytotoxicity Assay to monitor cytotoxicity in HepG2 cells - 16 hour (AID 1224876); details: CellTox Green fluorescence; series mostly up to 76.8 µM; further: nearly all actives have a fitted effect of over 45% in size; further: potency means the concentration at half of the fitted maximal effect
In short: (§5)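 HepG2 cells were seeded together with the CellTox Green dye at 600 cells/well, left 5 h at 37 C/5% CO2, then given compounds in DMSO. Fluorescence from dye bound to dead-cell DNA was read repeatedly over 40 h of treatment at 37 C.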

[8] = qHTS RealTime-Glo MT Cell Viability Assay in HepG2 cells - 32 hour (AID 1224877); details: RealTime-Glo luminescence; series mostly up to 76.8 µM; further: nearly all actives have a fitted effect of over 55% in size
In short: (§6)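 qHTS, HepG2, 600 cells/well, RealTime-Glo (NanoLuc + prosubstrate) added with cells; 5 h preincubation; DMSO compound addition; 37 C; luminescence at 0/8/16/24/32/40 h.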

[9] = A CellTox Green Cytotoxicity Assay to monitor cytotoxicity in HepG2 cells - 24 hour (AID 1224878); details: CellTox Green fluorescence; series mostly up to 76.8 µM; further: nearly all actives have a fitted effect of over 45% in size; further: potency means the concentration at half of the fitted maximal effect
In short: as §5

[10] = A CellTox Green Cytotoxicity Assay to monitor cytotoxicity in HepG2 cells - 40 hour (AID 1224879); details: CellTox Green fluorescence; series mostly up to 76.8 µM; further: nearly all actives have a fitted effect of over 40% in size; further: potency means the concentration at half of the fitted maximal effect
In short: as §5

[11] = qHTS RealTime-Glo MT Cell Viability Assay in HEK293 cells - 0 hour (AID 1224880); details: RealTime-Glo luminescence; series mostly up to 76.8 µM
In short: as §4

[12] = A CellTox Green Cytotoxicity Assay to monitor cytotoxicity in HEK293 cells - 32 hour (AID 1224881); details: CellTox Green fluorescence; series mostly up to 76.8 µM; further: nearly all actives have a fitted effect of over 40% in size
In short: as §2

[13] = A CellTox Green Cytotoxicity Assay to monitor cytotoxicity in HepG2 cells - 0 hour (AID 1224882); details: CellTox Green fluorescence; series mostly up to 76.8 µM; further: nearly all actives have a fitted effect of over 35% in size; further: potency means the concentration at half of the fitted maximal effect
In short: as §5

[14] = A CellTox Green Cytotoxicity Assay to monitor cytotoxicity in HepG2 cells - 32 hour (AID 1224883); details: CellTox Green fluorescence; series mostly up to 76.8 µM; further: nearly all actives have a fitted effect of over 50% in size; further: potency means the concentration at half of the fitted maximal effect
In short: as §5

[15] = A CellTox Green Cytotoxicity Assay to monitor cytotoxicity in HEK293 cells - 8 hour (AID 1224884); details: CellTox Green fluorescence; series mostly up to 76.8 µM; further: nearly all actives have a fitted effect of over 35% in size; further: potency means the concentration at half of the fitted maximal effect
In short: as §2

[16] = qHTS RealTime-Glo MT Cell Viability Assay in HEK293 cells - 8 hour (AID 1224887); details: RealTime-Glo luminescence; series mostly up to 76.8 µM
In short: as §4

[17] = A CellTox Green Cytotoxicity Assay to monitor cytotoxicity in HEK293 cells - 16 hour (AID 1224888); details: CellTox Green fluorescence; series mostly up to 76.8 µM; further: nearly all actives have a fitted effect of over 35% in size; further: potency means the concentration at half of the fitted maximal effect
In short: as §2

[18] = qHTS RealTime-Glo MT Cell Viability Assay in HepG2 cells - 0 hour (AID 1224889); details: RealTime-Glo luminescence; series mostly up to 76.8 µM; further: nearly all actives have a fitted effect of over 50% in size; further: potency means the concentration at half of the fitted maximal effect
In short: as §6

[19] = qHTS RealTime-Glo MT Cell Viability Assay in HepG2 cells - 16 hour (AID 1224885); details: RealTime-Glo luminescence; series mostly up to 76.8 µM; further: nearly all actives have a fitted effect of over 50% in size
In short: as §6

[20] = qHTS RealTime-Glo MT Cell Viability Assay in HEK293 cells - 24 hour (AID 1224886); details: RealTime-Glo luminescence; series mostly up to 76.8 µM
In short: as §3
On the % scale 0 is the no-effect control and ±100 the full control effect.

CC(=O)c1cccnc1
inactive: Potency [1] | Potency [2] | Potency [3] | outcome [4] | max response [5] -6.53% | Potency [6] | Potency [7] | Potency [8] | Potency [9] | Potency [10] | Potency [11] | Potency [12] | Potency [13] | Potency [14] | Potency [15] | Potency [16] | Potency [17] | Potency [18]

c1ccc(-c2ccc(-c3ccccc3)cc2)cc1
inactive: activity change, negative = cytotoxic [1] 3.84% [at 15.8 µM] | cytotoxicity increase [2] -4.32% [at 15.8 µM] | activity change, negative = cytotoxicity [3] 0.695% [at 15.8 µM] | viability change, negative = cytotoxic [4] 0.239% [at 15.8 µM] | max response [5] 0.336% | activity change [6] -5.55% [at 15.8 µM, hits give high values] | cytotoxicity increase [7] -3.4% [at 15.8 µM] | activity change, negative = cytotoxic [8] 2.08% [at 15.8 µM] | cytotoxicity [9] -1.79% [at 15.8 µM] | cytotoxicity increase [10] 1.53% [at 15.8 µM] | cytotoxicity increase [12] -3.83% [at 15.8 µM] | cytotoxicity [13] 0.432% [at 15.8 µM] | cytotoxicity increase [14] 2.09% [at 15.8 µM] | cytotoxicity increase [15] -5.69% [at 15.8 µM] | activity change, negative = cytotoxic [19] 0.423% [at 15.8 µM] | activity change, negative = cytotoxicity [20] 0.629% [at 15.8 µM] | activity change, negative = cytotoxicity [16] 0.793% [at 15.8 µM] | activity change [17] -4.6% [at 15.8 µM, hits give high values] | activity change, negative = cytotoxicity [18] -2.66% [at 15.8 µM]

C/C(=C\C(C)CC(C)CC(C)C)C1CC(=O)OC1=O (stereo not given)
inactive: Potency [1] | Potency [2] | Potency [3] | outcome [4] | max response [5] -12% | Potency [6] | Potency [7] | Potency [8] | Potency [9] | Potency [10] | Potency [11] | Potency [12] | Potency [13] | Potency [14] | outcome [19] | Potency [20] | Potency [16] | Potency [17] | Potency [18]

COc1ccc(/C(C)=C/C(=O)O)c(OC)c1
inactive: Potency [1] | Potency [2] | Potency [3] | outcome [4] | max response [5] 6.45% | Potency [6] | Potency [7] | Potency [8] | Potency [9] | Potency [10] | Potency [11] | Potency [12] | Potency [13] | Potency [14] | outcome [19] | Potency [20] | Potency [16] | Potency [17] | Potency [18]

CCCCCCCCC(=O)OCC(C)OC(=O)CCCCCCCC (stereo not given)
inactive: Potency [1] | Potency [2] | Potency [3] | outcome [4] | max response [5] 0.14% | Potency [6] | Potency [7] | Potency [8] | Potency [9] | Potency [10] | Potency [11] | Potency [12] | Potency [13] | Potency [14] | outcome [19] | Potency [16] | Potency [17] | Potency [18]

CC(C(=O)O)c1ccc(/C=C2\CCCCC2=O)cc1 (stereo not given)
inactive: Potency [1] | Potency [2] | Potency [3] | outcome [4] | max response [5] 21% | Potency [6] | Potency [7] | Potency [8] | Potency [9] | Potency [10] | Potency [11] | Potency [13] | Potency [14] | Potency [15] | Potency [20] | Potency [16] | Potency [17] | Potency [18]

CC(=O)OCC(=O)[C@@]1(O)CC[C@H]2[C@@H]3CCC4=CC(=O)C=C[C@]4(C)[C@@]3(F)[C@@H](O)C[C@@]21C
active: Potency [18] 3.01 µM
inactive: Potency [1] | Potency [2] | Potency [3] | outcome [4] | max response [5] -21.2% | Potency [6] | Potency [7] | Potency [8] | Potency [9] | Potency [10] | Potency [12] | Potency [13] | Potency [14] | Potency [15] | outcome [19] | Potency [20] | Potency [16] | Potency [17]

Cc1nc(C)c(C)nc1C
inactive: Potency [1] | Potency [2] | Potency [3] | outcome [4] | max response [5] -5.51% | Potency [6] | Potency [7] | Potency [8] | Potency [9] | Potency [10] | Potency [11] | Potency [13] | Potency [14] | Potency [15] | outcome [19] | Potency [20] | Potency [16] | Potency [17] | Potency [18]

CCCCCCCCCCCCCCCCN
inactive: Potency [1] | Potency [3] | outcome [4] | max response [5] 11.5% | Potency [8] | Potency [11] | outcome [19] | Potency [20] | Potency [16] | Potency [18]
active: Potency [2] 12 µM | Potency [6] 10.7 µM | Potency [7] 23.9 µM | Potency [9] 21.3 µM | Potency [10] 23.9 µM | Potency [13] 21.3 µM | Potency [14] 23.9 µM | Potency [15] 19 µM | Potency [17] 19 µM

O=C(O)CCc1nc2ccccc2[nH]1
inactive: Potency [1] | Potency [2] | Potency [3] | outcome [4] | max response [5] 11% | Potency [6] | Potency [7] | Potency [8] | Potency [9] | Potency [10] | Potency [11] | Potency [13] | Potency [14] | Potency [15] | outcome [19] | Potency [20] | Potency [16] | Potency [17] | Potency [18]

Cc1ccccc1CCO
inactive: Potency [1] | Potency [2] | Potency [3] | outcome [4] | max response [5] 5.71% | Potency [6] | Potency [7] | Potency [8] | Potency [9] | Potency [10] | Potency [12] | Potency [13] | Potency [14] | Potency [15] | outcome [19] | Potency [20] | Potency [16] | Potency [17] | Potency [18]

COC(=O)c1cc(Cl)ccc1[N+](=O)[O-]
inactive: Potency [1] | Potency [2] | Potency [3] | outcome [4] | max response [5] -14.8% | Potency [6] | Potency [7] | Potency [8] | Potency [9] | Potency [10] | Potency [12] | Potency [13] | Potency [14] | Potency [15] | outcome [19] | Potency [20] | Potency [16] | Potency [17] | Potency [18]
